Results as given in PubChem BioAssay (NCI).
The panel holds about 79,000 compounds, 15% with a hit somewhere; the sample as a whole holds those more often. A number with no mark means an inactive call. Calls of active or inactive are those of the source. Cut-off read from the data, not from the text of the source: active = growth inhibition above about 70%; inactive = the rest.

Test: NCI Yeast Anticancer Drug Screen. Data for the rad50 strain (AID 155);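 note: 0% = growth of vehicle-only cultures of the same strain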
Settings: S. cerevisiae rad50 strain growth inhibition; at 50.0 µM (retest, dose inferred, filed as 5.0); active compounds read high
Procedure, shortened: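 Vehicle-treated cultures provide the reference for the growth inhibition reported for compound-exposed, repair-deficient yeast.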

Row | SMILES | growth inhibition
1 | COc1cc(C(c2cc3c(cc2O)OCO3)N2CCN(C(c3cc(OC)c(OC)c(OC)c3)c3cc4c(cc3O)OCO4)CC2)cc(OC)c1OC (configuration not stated) | 69%
2 | Cc1cc(N)c(C)c2c1[nH]c1ccc(Br)cc12 | 96% (active)
3 | COc1ccc(C2c3cc4c(cc3OC(O)(CO)C2C(=O)O)OCO4)cc1 (configuration not stated) (tested in a mixture with another compound) | 86% (active)
4 | CCCCCC(/C=N/Nc1nc(C)cc(=O)[nH]1)=C\c1ccccc1 | 45%
5 | O=C1/C(=C/c2ccc([N+](=O)[O-])cc2)CNC/C1=C\c1ccc([N+](=O)[O-])cc1 | 99% (active)
6 | CC(c1ccc2cccc(F)c2c1)c1ccccc1C(=O)O (configuration not stated) | 99% (active)
7 | CN(NC(=O)CC(=O)NN(C)C(=S)c1ccccc1)C(=S)c1ccccc1 | 84% (active)
8 | O=c1nc(N2CCCC2)nc(N2CCCC2)s1 | -8%
9 | CC(=O)SC1C(=O)N(C)C(SC(C)=O)C(=O)N1C (configuration not stated) | -21%
10 | CCN(CC)CC(O)c1ccnc2c(O)cccc12 (configuration not stated) | 40%
11 | CC1=NN(c2ccccc2)C(=O)C1N=Nc1cc(Cl)cc(S(=O)(=O)O)c1O (configuration not stated) | 99% (active)
12 | O=C(O)CC(NC(=O)CP(=O)(O)O)C(=O)O.[NH-]C1CCCCC1[NH-].[Pt+2] (configuration not stated) | 24%
13 | COc1ccc(-c2nc3c(C(=O)NCCN(C)C)cccc3c3ccccc23)cc1 | 42%
14 | C[C@]12CCC(=O)C=C1CC[C@@H]1[C@@H]2[C@@H](O)C[C@@]2(C)[C@H]1CC[C@]2(O)C(=O)COC(=O)CCC1CCCC1 | 91% (active)
15 | O=C1C=CC(=O)N1c1cccc([N+](=O)[O-])c1 | 99% (active)
16 | CC(=O)O/C=C1\c2ccccc2CCC1c1ccc2ccccc2c1 (configuration not stated) | -5%

Row | SMILES | growth inhibition
17 | CCOc1ccccc1NC1=C(Cl)C(=O)c2ccccc2C1=O | 97% (active)
18 | CCc1cccc(C)c1N1C(=O)C(=O)C(c2nc3ccccc3o2)/C(=N\NS(=O)(=O)c2ccc(C)cc2)C1=O (configuration not stated) | 0%
19 | O=C(CC(=O)c1ccccc1)CC(=O)c1cccc(Cl)c1 | 87% (active)
20 | CC(O)c1c2ccccc2cc2ccccc12 (configuration not stated) | 72% (active)
21 | CCCCCCCCCCCCCCCCC#N | -8%
22 | O=C1/C(=C/c2cccc(Br)c2)CCc2ccccc21 | 26%
23 | CC1(C)c2ccccc2Cc2cc3ccccc3nc21 | 98% (active)
24 | CN(C)Cc1ccc2[nH]c3c(c2c1)CCCC3 | 96% (active)
25 | C=C1C(=O)O[C@@H]2C[C@@]3(C)CCC[C@H](C)C3=C[C@H]12 | 91% (active)
26 | O=C1C=CC(=O)c2c1cc1ccccc1c2O | 97% (active)
27 | Cc1c(CNc2ccc(Cl)c(Cl)c2Cl)cnc2nc(N)nc(N)c12 | 86% (active)
28 | O=C(O)C1(Cc2ccc3c(c2)CCC3)Cc2cc3c(cc2C1)CCC3 | 2%
29 | O=C(c1ccc(O)c(Br)c1)c1cc(Br)ccc1O | 98% (active)
30 | Oc1cc(F)cc2cccnc12 | 92% (active)
31 | C/C(=N\OC(=O)c1ccccc1)[N+](=O)[O-] | 98% (active)
32 | O=C(c1ccccc1)C(Br)CCCC(Br)C(=O)c1ccccc1 (configuration not stated) | 64%
